# Measured values published in PubChem BioAssay AID686979 (National Center for Advancing Translational Sciences (NCATS), 2013).
# The whole screen tested about 420,000 compounds, of which about 50,000 (12%) were called active. About 26% were inconclusive and are not listed. The list comes from a sample in which actives are over-represented; it also holds similar structures and randomly drawn compounds. A number with no mark means an inactive call. Calls come from the whole dose curve; as a rule, active = well fitted inhibition curve with a large enough effect; inconclusive = small, poorly fitted or top-dose-only effect; inactive = flat fitted curve, though single readings scatter.
# Experiment: qHTS for Inhibitors of human tyrosyl-DNA phosphodiesterase 1 (TDP1): qHTS in cells in presence of CPT; note: nearly all actives have a fitted effect of over 55% in size
# Settings: chicken DT40 Tdp1-/-;hTDP1 cells + 20 nM CPT, ATP luminescence, 48 h; series mostly up to 46.2 µM; activity change, negative = growth inhibition: at the top concentration
# Procedure, shortened: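 Chicken DT40 Tdp1-/- cells complemented with human TDP1, 400 cells/well, exposed to compounds plus 20 nM camptothecin for at least 48 h at 37 C; viability read as ATP content by CellTiter-Glo luminescence.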
# % is set by controls: 0 for no effect and ±100 for the full control effect; potency is the fitted concentration of half-maximal effect.
SMILES,"activity change, negative = growth inhibition",Potency
COc1ccc(OC)c(NC(=O)c2sc3nc(C)cc(C)c3c2N)c1,-1.45%,–
CCN1CCN(c2cc(C)c3cc(NC(=O)c4cc(Cl)ccc4OC)ccc3n2)CC1,–,4.61 µM (active)
O=C(NCC1(N2CCCCC2)CCCCC1)c1ccc(NS(=O)(=O)c2ccc(F)cc2)cc1,-29.5%,–
Cc1[nH]c2ccccc2c1C(=O)C(C)Sc1nnc(C2CC2)o1 (stereo not drawn),-13.7%,–
CCN(CC)S(=O)(=O)c1ccc(N2CCOCC2)c(C(=O)O)c1,0.809%,–
COCCSc1nnc(NC(=O)CCS(=O)(=O)Cc2ccccc2)s1,-26.5%,–
O=C(CNS(=O)(=O)c1ccccc1)NCC(=O)OCc1ccccc1F,-28.2%,–
CCOC(=O)C1CCN(C(=O)CN2C(=O)c3cccnc3Oc3ccc(C)cc32)CC1,1.02%,–
COC(=O)N(NC(=O)C(O)(C(C)C)C(C)C)c1ccccc1,23.2%,–
CCOc1ccc(-n2c(C)nc3c(cnn3-c3ccc(C)cc3)c2=O)cc1,–,5.17 µM (active)
COCC(C)NCc1cc(Br)ccc1OC (stereo not drawn),2.79%,–
Cc1noc(C)c1-c1nc(Nc2ccccc2)c2ccccc2n1,8.15%,–
COc1cc2c(=O)n(C)c3ccccc3c2cc1OC,–,13 µM (active)
CC(C)n1c(-c2ccncc2)n[nH]c1=S,5.83%,–
C=CCC1(C(=O)N(C)Cc2ccccc2)CCN(C(=O)OC(C)(C)C)CC1,–,14.6 µM (active)
COC(=O)Cc1csc(/N=C/c2c(O)n(-c3cccc(C(F)(F)F)c3)c(=O)c3ccccc23)n1,–,6.51 µM (active)
CC/C(Cc1ccccc1)=N/NC(=O)CCn1nnc2ccccc21,13.6%,–
Cc1ccc(-n2cnc3ncnc(-c4ccccc4)c32)cc1,24.9%,–
Cc1cc(C)cc(NC(=O)NC2CCN(CC(=O)Nc3cccc(Cl)c3C)CC2)c1,-18%,–
O=C(Nc1ccc(C(=O)O)cc1)/C(=C\c1ccccc1)NC(=O)c1ccc(Br)cc1,-2.66%,–
CC1CCN(C(=O)c2ccc3c(=O)n4c(nc3c2)CCCCC4)CC1,-3.88%,–

SMILES,"activity change, negative = growth inhibition",Potency
Cc1onc(NC(=O)c2ccc([N+](=O)[O-])o2)c1Br,-19.5%,–
O=C(NCc1ccccn1)c1cc(Br)ccc1Cl,-2.09%,–
O=C(Nc1ccccc1N1CCCCC1)c1ccc2nccnc2c1,–,20.6 µM (active)
CCN1CCN(C(=O)Cn2nc(C)n3c(cc4c(OC)cccc43)c2=O)CC1,-1.1%,–
COc1cccc(NC(=O)c2ccc(S(=O)(=O)N(C)C)cc2)c1,-1.56%,–
CCOC(=O)Nc1ccc(NC(=O)OCC)cc1,-20.3%,–
c1ccc(CNc2ncncc2-c2cccnc2)cc1,-1.78%,–
Nc1nc(SCC(=O)NNc2c(Cl)cc(Cl)cc2Cl)n[nH]1,13.5%,–
CCOCCCN(C)C1CCN(C(=O)c2oc3ccccc3c2NC(=O)Cc2cccc([N+](=O)[O-])c2)CC1,-22.5%,–
CC(C)(C)c1cc(C(=O)N/N=C/c2ccc([N+](=O)[O-])s2)n[nH]1,–,9.2 µM (active)
O=C(Cc1ccccc1)Nc1c(Cl)ccc2nsnc12,-1.89%,–
Cc1ccc(S(=O)(=O)c2c[nH]c3ccc(Cl)cc3c2=O)cc1,29.4%,–
CC(C)(O)C(=O)NN(C(=O)c1ccccc1)c1cccc(Br)c1,-2.93%,–
COc1cc2ccccc2cc1C(=O)Nc1ccccc1C,-16.1%,–
COc1ccc(S(=O)(=O)N2CCOC2CNC(=O)C(=O)NCc2ccncc2)cc1OC (stereo not drawn),3.82%,–
Nc1ccc2[nH]c(=S)sc2c1,-27.9%,–
Cc1cc(NC(=O)CSc2nc(C(C)C)nc3sc4c(c23)CCC(C)C4)no1 (stereo not drawn),–,18.4 µM (active)
CCCCN(CC)C(=O)c1ccc2c(c1)OCO2,-16.7%,–
NNC(=O)C1CC(O)CN1S(=O)(=O)c1ccc(Cl)cc1 (stereo not drawn),-1.12%,–
CCSc1nc2sc3c(c2c(=O)[nH]1)CC(C)(C)OC3,-6.76%,–
CC(C)c1c(C(=O)N/N=C/c2ccccc2C(=O)O)nnn1-c1nonc1N,2.99%,–

SMILES,"activity change, negative = growth inhibition",Potency
CCOC(=O)C1CCCN(C(=O)c2ccc(-n3ccc4ccccc43)s2)C1 (stereo not drawn),–,18.4 µM (active)
CC[C@@H](C)[C@H](NC(=O)CCc1c(C)c2cc3c4c(oc3c(C)c2oc1=O)CCCC4)C(=O)O,-12.7%,–
COc1cccc2cc(C(N)=O)/c(=N\NC(=O)c3ccccc3)oc12,-11%,–
Cc1nc(Nc2ccccc2C)c2cnn(C)c2n1,10.9%,–
COc1ccc(S(=O)(=O)N2CCOCC2)cc1NC(=O)COc1ccccc1,-1.42%,–
CCCNC(=O)C1(C)CCCN(C(=O)c2cccc(OC(C)=O)c2C)C1 (stereo not drawn),-1.02%,–
CCCNC(=O)c1ccc(Cl)c(Cl)c1,-22%,–
Cc1cccc(C)c1NC(=O)CNC(=O)c1ccc2c(c1)OCCO2,3.65%,–
COc1cc(C(=O)N2CCN(S(=O)(=O)c3ccc(C(C)C)cc3)CC2)ccc1OCC(=O)N1CCOCC1,-1.46%,–
COc1ccc(N2CC(C(=O)N[C@@H](C)C(=O)N3CCCCC3)CC2=O)cc1 (stereo partly drawn),2.81%,–
O=C(CN1C(=O)COc2ccc(Cl)cc21)N1CCOCC1,14.1%,–
Cc1cnc(C(=O)Oc2cccc(Cl)c2Cl)cn1,3.5%,–
CC(C)(C)c1ccc(C(=O)NCCC(=O)NCc2ccco2)cc1,-27.3%,–
O=C(c1ccc2c(c1)N(Cc1ccc(F)cc1)C(=O)CS2)N1CCOCC1,-2.88%,–
COc1cc(C(=O)N2CCOC23CCN(Cc2ccccc2)CC3)cc(OC)c1OC,-4.78%,–
O=C(COC(=O)C1CC2CCCC(C1)C2=O)NC(=O)c1ccccc1 (stereo not drawn),-16.9%,–
Cc1nc2ccccc2n1CC(=O)N/N=C/c1cccnc1,2.42%,–
CC1(C(=O)NCc2ccco2)Cc2c(-c3ccc4c(c3)OCO4)ccnc2O1 (stereo not drawn),–,0.82 µM (active)
OCC1CCCN(c2nc3cc4c(cc3cc2CNCc2cccs2)OCO4)C1 (stereo not drawn),3.65% [at 9.04 µM],–
COc1cccc(C(=O)NCc2ccc3c(c2)CCN3C(=O)c2ccncc2)c1,-12.1%,–
N#CC1=C(N)Oc2[nH]c(=S)[nH]c(=O)c2C12C(=O)Nc1ccccc12 (stereo not drawn),-39.3%,–
